Experiment [1] is described as follows: Cell Viability - Jurkat (AID 426;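 active = dose-dependent loss of cell ATP signal giving a full or clear fitted curve, ranked by lower potency value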;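 note: potency is the fitted concentration of half-maximal effect; cells exposed to compound for 40 hours at 37 °C before ATP read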). The conditions noted are these: qHTS. Summed up:
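Seed 5000 Jurkat E6-1 cells/well; add compound; incubate 40 hr at 37 °C; add CellTiter-Glo; wait 20 min at room temperature; read luminescence. Fit concentration-response with Hill equation for AC50.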

Experiment [2] is described as follows: Cellular Toxicity (caspase-3) Jurkat (AID 655).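 Note: cells exposed to compound for 16 h at 37 °C before reading.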 The conditions noted are these: Jurkat caspase-3 activation, luminescence, DMSO = 0%, tamoxifen = 100%; series mostly up to 92.2 µM. An outline of the steps: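 Jurkat cells (5000/well) in complete medium exposed 16 h at 37 C; caspase-3/7 activity read by Caspase-Glo luminescence after 20 min at room temperature. Normalized to DMSO and 100 uM tamoxifen; AC50 from Hill fits.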

The nature of experiment [3]: Cell Viability - LYMP2-001 (AID 921).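 Note: 0% = DMSO only and full inhibition = tetraoctylammonium bromide control wells; nearly all actives have a fitted effect of over 70% in size.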 The note with it: LYMP2-001 lymphoblastoid cell viability; series mostly up to 92.2 µM. An outline of the steps:
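Human lymphoblastoid LYMP2-001 cells, 2500 per well, in complete medium, treated 24 h at 37 C. Viability from cellular ATP by CellTiter-Glo luminescence; AC50 from Hill-equation fits of qHTS concentration-response.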

Experiment [4] in a line: MultiTox-Fluor Cytotoxicity Assay - LYMP1-002 - Dead Cells (AID 960).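 Note: 0% = DMSO and 100% = tetraoctylammonium bromide; nearly all actives have a fitted effect of over 60% in size.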 The note with it: LYMP1-002 lymphoblastoid cells, dead-cell protease fluorescence; series mostly up to 46.1 µM. Summed up: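 Acute cytotoxicity in a human lymphoblastoid line is scored as rising dead-cell protease signal after 16 hr exposure at 37 C, measured fluorometrically (485/520).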
Experiment [5] in a line: Cell Viability - LYMP2-007 (AID 979).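 Note: cells exposed to compound for 24 h before reading; 0% = DMSO only and the negative end = 92 µM tetraoctylammonium bromide; nearly all actives have a fitted effect of over 60% in size.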 The note with it: LYMP2-007 lymphoblastoid cell viability; series mostly up to 92.2 µM. An outline of the steps: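 Acute toxicity is scored as a concentration-dependent fall in intracellular ATP in human lymphoblastoid cells treated 24 hr at 37 C, measured by luciferase luminescence; Hill-equation modelling yields AC50.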
Experiment [6] is described as follows: Cell Viability - LYMP2-014 (AID 983).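 Note: plate controls were DMSO only for no effect and 92 µM tetraoctylammonium bromide for full effect; nearly all actives have a fitted effect of over 50% in size.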 The conditions noted are these: LYMP2-014 lymphoblastoid cells, viability qHTS; series mostly up to 92.2 µM. An outline of the steps:
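Decrease in intracellular ATP after 24 hr treatment at 37 C, measured by luciferase luminescence, indicated cytotoxicity. Concentration-response data were fitted with the standard Hill equation to give AC50.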

Experiment [7] can be described thus: Cell Viability - LYMP2-016 (AID 984).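 Note: cells exposed to compound for 24 hours at 37 °C; % is set by controls: 0 for no effect and ±100 for the full control effect; nearly all actives have a fitted effect of over 55% in size.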 The note with it: LYMP2-016 lymphoblastoid cell viability, qHTS; series mostly up to 92.2 µM. An outline of the steps: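 Human lymphoblastoid LYMP2-016 cells, 2500 per well, treated with compounds for 24 h at 37 C. Viability read as intracellular ATP by CellTiter-Glo luminescence after 30 min at room temperature; AC50 from Hill fits of concentration-response.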
(In general: In qHTS, concentration-response curves come from the screen itself.)

A short description of experiment [8]: Cell Viability - LYMP2-022 (AID 987).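 Note: 0% = DMSO alone and full effect = tetraoctylammonium bromide at 92 µM; nearly all actives have a fitted effect of over 55% in size.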 The conditions noted are these: LYMP2-022 lymphoblastoid cell viability; series mostly up to 92.2 µM. An outline of the steps: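 Acute toxicity in a human lymphoblastoid line is scored as decreased intracellular ATP after 24 hr compound treatment at 37 C. ATP is measured by CellTiter-Glo luminescence; curves are fitted with the Hill equation to give AC50.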

Experiment [9] in a line: Cell Viability - LYMP2-024 (AID 988).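 Note: plate controls were DMSO only for no effect and 92 µM tetraoctylammonium bromide for full effect; nearly all actives have a fitted effect of over 60% in size.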 The note with it: LYMP2-024 lymphoblastoid cell viability; series mostly up to 92.2 µM. Summed up:
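Acute toxicity is measured as concentration-dependent loss of intracellular ATP in a human lymphoblastoid line treated 24 hours at 37 C. Luciferase luminescence quantifies ATP; AC50 values come from standard Hill-equation modelling.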

A short description of experiment [10]: qHTS assay for small molecule antagonists of retinoid X receptor alpha signaling (AID 588546).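 Note: cells stimulated with 9-cis-retinoic acid as agonist; % is set by controls: 0 for no effect and ±100 for the full control effect.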 The note with it: HEK293T RXRa-UAS-bla, beta-lactamase ratio, antagonist mode; measured here: W530 green channel, cytotoxicity proxy. Summed up: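 Beta-lactamase reporter inhibition, read as CCF4 fluorescence ratio (ex 405, em 460/530 nm) after 2 h at RT. HEK293T UAS-bla cells, 2500/well, were stimulated with 9-cis-RA at 500 or 100 nM final alongside test compound for 18 h at 37 C.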

Experiment [11] addresses Thyroid hormone receptor beta (Homo sapiens) (UniProt P10828). In words: qHTS assay for small molecule antagonists of thyroid hormone receptor beta signaling (AID 588547; active = well fitted inhibition curve with a large enough effect in the signal ratio, with a control signal flat, not every such curve was filed as active; the % refers to the signal ratio;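 note: cells stimulated with 0.4 nM T3 agonist during compound exposure; % is set by controls: 0 for no effect and ±100 for the full control effect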). The conditions noted are these: TR-UAS-bla HEK293, beta-lactamase ratio, antagonist mode, 18 h. An outline of the steps: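 TR-UAS-bla GripTite HEK293 cells in 2% charcoal/dextran FBS medium were preincubated 4 h at 37 C, given compound (0.59 nM to 92 uM) plus 0.4 nM T3 (final) for 18 h, then CCF4 for 2 h at RT; Hill fit gave IC50.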

Experiment [12] concerns the target Voltage-gated inwardly rectifying potassium channel KCNH2 (Homo sapiens) (UniProt Q12809). The experiment in a line: qHTS Assay for Small Molecule Inhibitors of the Human hERG Channel Activity (AID 588834).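 Note: lower thallium flux fluorescence means stronger hERG block; nearly all actives have a fitted effect of over 50% in size.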 Note: potency is the fitted concentration of half-maximal effect. The conditions noted are these: U2OS BacMam hERG, FluxOR thallium flux fluorescence; series mostly up to 46.1 µM. An outline of the steps: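 U2OS cells BacMam-transduced with hERG, 2000 cells/well, compound ~10 min at 37 °C before stimulation buffer. FluxOR thallium flux fluorescence read kinetically on FDSS; decrease indicates block; AC50 from Hill fits.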

Experiment [13] in a line: qHTS assay for small molecule activators of the p53 signaling pathway (AID 651743; active = well fitted activation curve with a large enough effect in the signal ratio, not every such curve was filed as active; the % refers to the signal ratio; note: % of control where 0% means no effect). The conditions noted are these: HCT-116 p53RE-bla, beta-lactamase FRET ratio, 16 h; activation: stronger effect = higher value. An outline of the steps: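 p53RE-bla HCT-116 cells with a stably integrated beta-lactamase reporter under p53 response elements were plated, rested 5 hours at 37 C/5% CO2, then exposed to compounds in DMSO for 16 hours at 37 C. LiveBLAzer B/G FRET substrate was read after 2 hours at room temperature.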

Experiment [14] can be described thus: qHTS assay for small molecule disruptors of the mitochondrial membrane potential - 1 hr assay (AID 651754; calls by dose curve; note: nearly all actives have a fitted effect of over 35% in size; note: potency is the fitted concentration of half-maximal effect). The note with it: series mostly up to 92.2 µM. Summed up: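 Steps: seed HepG2 cells and let attach overnight; pin-transfer compound or vehicle; incubate 1 hr at 37C; add Mito-MPS dye for 30 min; read two-channel fluorescence for monomer and aggregate forms.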

Experiment [15] concerns the target Tumor necrosis factor (Homo sapiens) (UniProt P01375). The experiment in a line: qHTS assay to identify small molecules that stimulate Tumor Necrosis Factor-alpha (TNF-alpha) secretion (AID 651757; active = well fitted curve in the direction sought with a large enough effect in the signal ratio; the % refers to the signal ratio; note: 0% is about no effect). The conditions noted are these: Human cells, HTRF 665/615 ratio; series mostly up to 92.2 µM. An outline of the steps:
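Secreted TNF-alpha from compound-treated THP-1 cells (17 hrs, 37 C) was quantified with a homogeneous time-resolved fluorescence antibody assay.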

Experiment [16] is described as follows: qHTS assay for small molecule agonists of the antioxidant response element (ARE) signaling pathway measured by Nrf2-dependant transcriptional activity (AID 720636; active = well fitted curve in the direction sought with a large enough effect in the repeat runs; an effect the other way counts as inactive or inconclusive; note: % of control where 0% means no effect). The note with it: ARE-luc HepG2, Nrf2 luciferase reporter, 16 h; series mostly up to 92.4 µM. An outline of the steps:
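ARE-luc HepG2 cells carrying an Nrf2-responsive luciferase reporter were plated in medium with 1% dialyzed FBS, left 6 hr at 37 C to attach, then exposed to compound for 16 hr. Luciferase luminescence was read after ONE-Glo addition.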

Experiment [17] addresses Chromobox protein homolog 1 (Homo sapiens) (UniProt P83916). In words: qHTS Validation Assay for Inhibitors of HP1-beta Chromodomain Interactions with Methylated Histone Tails (AID 488953). Note: potency is the fitted concentration of half-maximal effect; nearly all actives have a fitted effect of over 50% in size. The note with it: HP1-beta chromodomain / methylated histone peptide binding assay; series mostly up to 114 µM. Summed up: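 Measured as loss of AlphaScreen luminescence from streptavidin donor and nickel acceptor beads (10 ug/mL final) bridging HP1-beta and biotin-H3(1-18)K9me3, each 50 nM. Compounds met the preassembled complex for 30 min at RT.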

Experiment [18] is described as follows: qHTS for differential inhibitors of proliferation of Plasmodium falciparum line GB4 (AID 1816).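 Note: potency is the fitted concentration of half-maximal effect; parasite growth measured after 72 h incubation.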 The conditions noted are these: Potency: Plasmodium falciparum GB4 proliferation inhibition; series mostly up to 28.7 µM.
A short description of experiment [19]: qHTS for differential inhibitors of proliferation of Plasmodium falciparum line W2 (AID 1883).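 Note: potency is the fitted concentration of half-maximal effect; parasites grown with compound for 72 h before lysis and staining.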 The conditions noted are these: Potency: Plasmodium falciparum W2 proliferation inhibition; series mostly up to 28.7 µM.
In experiment [20] the target is Arylsulfatase A (Homo sapiens) (UniProt P15289). The experiment in a line: qHTS screen for enhancers of Arylsulfatase A (ASA1): LOPAC Validation Assay (AID 720538). The conditions noted are these: ASA enzyme activity, LOPAC qHTS enhancer assay; series mostly up to 57.5 µM. Summed up: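 SV40-transformed fibroblasts from an MLD patient (ASA-I179S) were treated with compound for 48 h at 37 C. They were then lysed with 0.5 mM pNCS substrate (final) for 14 h at room temperature and stopped with NaOH; signal read by fluorescence (Ex 525/Em 598 nm), with increase denoting enhanced activity.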

Structures are written as SMILES. Where “and” joins values, the source holds several entries; their conditions need not be identical. Identical values can stand only once. Records with an inconclusive call do not appear. Calls of active or inactive are those of the source. Unless noted, calls come from the whole dose curve; as a rule, active = well fitted curve in the direction sought with a large enough effect; inconclusive = small, poorly fitted or top-dose-only effect, or another doubt; inactive = no such curve, though single readings can be large; an effect the other way counts as inactive or inconclusive.

Thyroid hormone receptor beta (Homo sapiens), sequence (P10828 whole entry, looked up): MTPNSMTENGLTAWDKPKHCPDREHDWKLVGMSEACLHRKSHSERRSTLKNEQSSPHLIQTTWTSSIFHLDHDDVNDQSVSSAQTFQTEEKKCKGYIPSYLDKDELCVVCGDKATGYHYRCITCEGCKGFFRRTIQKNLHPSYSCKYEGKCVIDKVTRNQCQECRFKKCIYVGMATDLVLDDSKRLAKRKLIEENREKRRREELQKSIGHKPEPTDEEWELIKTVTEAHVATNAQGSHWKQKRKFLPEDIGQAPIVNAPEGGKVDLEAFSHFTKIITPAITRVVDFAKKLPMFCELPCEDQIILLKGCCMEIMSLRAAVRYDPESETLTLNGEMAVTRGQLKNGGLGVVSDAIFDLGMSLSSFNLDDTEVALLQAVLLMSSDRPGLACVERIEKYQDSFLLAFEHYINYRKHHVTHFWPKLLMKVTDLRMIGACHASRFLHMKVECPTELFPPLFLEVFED
Tumor necrosis factor (Homo sapiens), sequence (P01375 whole entry, looked up): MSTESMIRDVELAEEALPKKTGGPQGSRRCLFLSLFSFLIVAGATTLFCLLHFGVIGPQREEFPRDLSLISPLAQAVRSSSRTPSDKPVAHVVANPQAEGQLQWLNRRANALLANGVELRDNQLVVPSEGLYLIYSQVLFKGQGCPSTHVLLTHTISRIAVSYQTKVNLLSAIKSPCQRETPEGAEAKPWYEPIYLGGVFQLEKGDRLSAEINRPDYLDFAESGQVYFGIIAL
Voltage-gated inwardly rectifying potassium channel KCNH2 (Homo sapiens), sequence (Q12809 whole entry, looked up): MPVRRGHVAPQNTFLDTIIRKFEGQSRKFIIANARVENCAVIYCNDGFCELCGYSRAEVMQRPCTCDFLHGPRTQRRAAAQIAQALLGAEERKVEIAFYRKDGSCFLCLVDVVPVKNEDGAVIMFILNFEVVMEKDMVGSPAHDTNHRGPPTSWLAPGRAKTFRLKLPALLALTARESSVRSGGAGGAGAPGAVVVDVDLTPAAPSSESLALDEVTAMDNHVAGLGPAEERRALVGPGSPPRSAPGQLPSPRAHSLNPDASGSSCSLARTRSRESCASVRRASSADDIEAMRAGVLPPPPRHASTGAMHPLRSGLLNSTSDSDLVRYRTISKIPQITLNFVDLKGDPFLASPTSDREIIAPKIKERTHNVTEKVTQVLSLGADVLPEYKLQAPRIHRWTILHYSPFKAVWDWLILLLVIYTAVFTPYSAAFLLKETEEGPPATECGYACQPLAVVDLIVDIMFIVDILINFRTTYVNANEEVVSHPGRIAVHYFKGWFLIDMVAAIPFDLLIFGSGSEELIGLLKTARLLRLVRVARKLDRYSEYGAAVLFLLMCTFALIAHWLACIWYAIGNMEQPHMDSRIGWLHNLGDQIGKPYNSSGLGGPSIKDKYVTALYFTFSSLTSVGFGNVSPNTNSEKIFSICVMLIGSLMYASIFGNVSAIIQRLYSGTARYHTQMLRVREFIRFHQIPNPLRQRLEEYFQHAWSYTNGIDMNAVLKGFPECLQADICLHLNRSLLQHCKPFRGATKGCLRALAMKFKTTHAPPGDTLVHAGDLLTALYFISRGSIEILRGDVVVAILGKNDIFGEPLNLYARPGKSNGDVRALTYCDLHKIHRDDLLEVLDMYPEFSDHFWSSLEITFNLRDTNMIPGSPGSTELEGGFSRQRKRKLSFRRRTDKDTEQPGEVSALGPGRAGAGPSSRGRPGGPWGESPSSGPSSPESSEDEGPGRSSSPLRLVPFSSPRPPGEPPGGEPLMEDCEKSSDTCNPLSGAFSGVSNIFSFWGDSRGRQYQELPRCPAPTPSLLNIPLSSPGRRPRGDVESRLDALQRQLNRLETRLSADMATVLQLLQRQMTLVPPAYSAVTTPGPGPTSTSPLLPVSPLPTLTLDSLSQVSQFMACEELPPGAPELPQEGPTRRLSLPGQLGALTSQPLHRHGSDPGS
Chromobox protein homolog 1 (Homo sapiens), sequence (P83916 whole entry, looked up): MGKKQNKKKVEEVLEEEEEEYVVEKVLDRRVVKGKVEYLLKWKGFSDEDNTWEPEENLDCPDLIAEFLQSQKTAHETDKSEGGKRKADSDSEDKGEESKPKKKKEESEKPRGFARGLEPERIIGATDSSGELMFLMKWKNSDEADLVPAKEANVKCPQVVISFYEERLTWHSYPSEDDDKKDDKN
Arylsulfatase A (Homo sapiens), sequence (P15289 whole entry, looked up): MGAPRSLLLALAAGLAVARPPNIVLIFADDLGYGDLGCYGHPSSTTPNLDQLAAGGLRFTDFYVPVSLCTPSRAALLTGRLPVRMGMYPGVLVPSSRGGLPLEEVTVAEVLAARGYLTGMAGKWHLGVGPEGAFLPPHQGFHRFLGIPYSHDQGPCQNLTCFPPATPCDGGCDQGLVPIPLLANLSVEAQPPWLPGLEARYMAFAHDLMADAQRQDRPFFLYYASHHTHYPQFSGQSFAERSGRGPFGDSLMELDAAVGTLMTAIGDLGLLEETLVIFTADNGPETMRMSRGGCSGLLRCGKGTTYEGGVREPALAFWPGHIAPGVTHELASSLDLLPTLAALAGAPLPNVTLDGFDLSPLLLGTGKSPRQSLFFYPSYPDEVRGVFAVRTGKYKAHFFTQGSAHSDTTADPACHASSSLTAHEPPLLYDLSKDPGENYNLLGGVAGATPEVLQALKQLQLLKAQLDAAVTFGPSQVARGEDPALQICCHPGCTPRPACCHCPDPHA

As for `Oc1ccccc1Cl`, in [1], the Potency is > 92 µM (inactive). Further, the molecule was called inactive in [2], in [3], in experiment [5], in experiment [6], in experiment [7] and in [8]. For the same molecule, the molecule was classed as inactive in experiment [9] and in [15]. Moreover, the Potency result in [4], in [12], in [14] and in experiment [16] was “inactive” in each case. Besides, in [10], the max response is -10.5%. Further, in experiment [11], the activity change % (negative = inhibition) is -7.68% (inactive). For the same molecule, in [13], the activation is -5.71% (inactive).

For `c1ccc(Nc2ccc3ccccc3c2)cc1`, the call in experiment [2], in experiment [3], in [5], in [6], in experiment [7] and in [8] was inactive. The outcome in experiment [9] was inactive. For the same molecule, in experiment [10], the max response is -7.73% and -2.18%. Further, the activity change % (negative = inhibition) in experiment [11] is -6.28% (inactive). Moreover, the Potency was 25.1 µM (active) in experiment [12] and 37.6 µM (active) in [14]. For the same molecule, the activation in [13] was -2.23% (inactive) and -2.96% (inactive).

With `Nc1nc2[nH]c(=O)cnc2c(=O)[nH]1`, the Potency in experiment [17] is 0.0095 µM (active).

With `COc1cc([C@@H]2c3cc4c(cc3[C@H](O)C3COC(=O)[C@@H]32)OCO4)cc(OC)c1OC` (stereo not given in full), the Potency is 12.6 µM (active) in [18] and 11.2 µM (active) in experiment [19].

As to `Nc1nc2ccc(Cl)cc2c2nc(-c3ccco3)nn12`, the Potency in [19] is 11.2 µM (active). Also, the Potency result in experiment [20] is “inactive”.

`c1ccc2c(c1)-c1cccc3cccc-2c13`: in [1], the Potency was > 92 µM (inactive). Further, the call in experiment [2], in experiment [3], in experiment [5], in [6], in experiment [7] and in [8] was inactive. Further, the call in [9] and in experiment [15] was inactive. Moreover, the Potency entry in experiment [4] and in experiment [16] was “inactive” in each case. Further, in [10], the max response is -3.55%. Besides, in experiment [11], the activity change % (negative = inhibition) is 3.57% (inactive). In addition, the activation in [13] is 5.47% (inactive) and -0.395% (inactive).

For the molecule `CCOC(=O)c1ccccc1N`, the Potency in [1] is > 92 µM (inactive). Also, the outcome in [2], in [3], in experiment [5], in experiment [6], in [7] and in experiment [8] was inactive. Moreover, the molecule was classed as inactive in experiment [9] and in experiment [15]. The Potency entry in experiment [4], in experiment [12], in [14] and in experiment [16] was “inactive” each time. Besides, the max response in [10] is -2.66%. Besides, the activity change % (negative = inhibition) in [11] was 5.04% (inactive).

Turning to `CCCCCCCCCC[Si](C)(C)CCC(=O)NC(Cc1ccc(C)cc1)c1ccccc1` (stereo not given), the Potency is 2.24 µM (active) in [18] and 3.16 µM (active) in experiment [19].

For the molecule `COc1ccc2c(c1)CCC1C2CC[C@@]2(C)C1CC[C@@H]2NCCCCCCN1C(=O)C=CC1=O` (stereo not given in full), the Potency in [17] is 50.1 µM (active).

Source of the values: PubChem BioAssay (NCATS).
